# Measurements reported in the supplement of paper PMC11417369.
# The full ranking holds about 25,000 sequences; the median of “ln(normalized median fluorescence intensity)” is about 9.7, and the highest 2% start at about 11. This is one part of a sample in which the highest values are shown more often than they occur.
# System: PfAP2-HC AP2 domain (GST-tagged)
# Test: gcPBM binding intensity (ln(normalized median fluorescence intensity)); higher = stronger DNA binding
# Outline: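 Probes on an Agilent 4 × 180k array were primer-extended, double-stranded and 36 bp long, taken from intergenic genomic regions, with negative controls added. GST-tagged P. falciparum DNA-binding domains from E. coli, about 25 μg on average, were applied to the array for 1 h in 1× PBS containing 1% milk, 0.2 mg/ml BSA, 0.5% salmon testes DNA and 0.03% Triton X-100. Binding intensity, obtained after Alexa488 anti-GST antibody detection and a 488 nm scan, is the highest Masliner-normalised natural-log median intensity across replicate spots of either probe orientation.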
row,Sequence,gcPBM binding intensity (ln)
1,CACACGCACGGACACACACACAAAAAAAAAAAGAAA [CACACA_site6378],10.3
2,ATTATATATATTTATGCACACAAAATATATTATATA [CACACA_site9244],9.64
3,TTTTTATGTTATCAAATAAATATAAATATAATTCAT [CACACA_negctrl_site1522],9.32
4,AAAAAACACGCGCACACACACACACGCGCCCACATA [CACACA_site7106],11.1
5,ATAATATGAAAACACACACACACACTAGAAAAAAAA [CACACA_site5153],10.9
6,TAAATTTATAGACACACACACATATAAATAAATATA [CACACA_site6530],10.8
7,TATATATATATATATACACACACACCCACCAAAGCG [CACACA_site7904],10.1
8,GGATGTATTTATATGTGTATGTGTTTGGAAATATGT [XGTACX_negctrl_site99],9.85
9,ATATAATATACTTATTGTACTTATTTAAAATACTAA [XGTACX_site4266],9.58
10,ATATTTGTAATTATTAAACACACACTAATTATATAT [CACACA_site8803],9.9
11,ATTAAACATACATATACACACACACCCACCCACCCA [CACACA_site8057],11
12,AAAAAAAAAAAAATGTGTACATACATATATTTATAT [XGTACX_site3076],9.74
13,TATATATATATATACACACACACACCGATATATATA [CACACA_site8813],10.5
14,CTTATCAAAAAAAAAGCATGCCACAGGCAAAAGGTA [TGCATGCA_site574],9.71
15,CATACACAGAAACACACACACATATATACATATATA [CACACA_site1094],10.4
16,TTGTAGGTAAATATGTGTACGCATTATTATTCTTAA [XGTACX_site216],9.58
17,ATCATTTGCATACGCACACACACATAAAAAGAAAAA [CACACA_site355],10.9
18,ATTATACACCCGCGCACACACAACAAAAAAAAAAAA [CACACA_site5871],11.1
19,AATGATCATATATACACACACACAAAAAAAAAAAAA [CACACA_site4009],11.2
20,ATGGATTATACGTGCACACATATATACAAATAAATA [CACACA_site640],9.81
21,GGGGACGCGGGTGGGGGTACTCACACTATGCAAAAT [XGTACX_site7745],9.74
22,TAATTAAAATCATATACACACCCATATATATATATA [CACACA_site8524],10
23,GTTAATTGAAGATTCACACATAAATATATATATAAT [CACACA_site5482],9.61

row,Sequence,gcPBM binding intensity (ln)
1,CAAAAAAAATAAAACACACACACAAAAAAATAAAAA [CACACA_site466],10.7
2,TACGGTTGTTTATTTTGTACGTAAAAAATATATTAT [XGTACX_site8393],9.7
3,TATAACATAAAACACACACACATACATACACAAAAA [CACACA_site1804],11
4,TACAGATACGGACACACACACACACCCAGACAAAAA [CACACA_site4432],11
5,AAAAAAAAAAGAACCCGTACATAAATAATATATATA [XGTACX_site164],9.73
6,TAGAAGCATTGACACACACACATACATACACATACA [CACACA_site6802],11.2
7,TTTTTTTTAATTGTGATACGTATATTATTTAATGAT [CACACA_negctrl_site38],9.59
8,AATAGTACAAAAAAAAAAAAAAAAAAAAAAAAAAAA [CACACA_negctrl_site1376],8.9
9,TATACAGATGGACACACACACATAAATAAATATATA [CACACA_site4863],10.4
10,TCACAAATGTATTATACACACAAGTTTTCTTTAATA [CACACA_site4107],9.71
11,TATATATATATATATGCATGTACATATATTTGTTAT [TGCATGCA_site379],10.4
12,CATACATACGGACACACACACATATATATATATATA [CACACA_site5598],10.4
13,AAAAAGAAAAAACTTACACACATATATACCCCCATG [CACACA_site4463],10.2
14,TTATTGTAAATATATGCATGTGCAAAATGAAAAAAA [TGCATGCA_site399],9.69
15,AACATACATAAACACACACACACACCCACAGAGACA [CACACA_site4430],11
16,AAACAATTTTTTAAAAGTACTTGAAAATTGTGAAAT [XGTACX_site2461],9.63
17,GTTATAGAAGCATTCACACACACACCGACATACACA [CACACA_site4914],10.3
18,TATAAAAAAAAAAAAAAAAAAAAAAATATATATATA [CACACA_negctrl_site817],9.34
19,ACAAATAAATAAATATGTACTTAATTATATAATTGA [XGTACX_site5626],9.5
20,ACAAAAAAAAAAAAAAAAAAAAAAAAAAAATAATAA [CACACA_negctrl_site1640],9.18
21,AAGCATACATCAAGCACACACACACCCACAGAGACA [CACACA_site4362],10.5
22,CTAAAATACGAACACACACACACATATAAATAAATA [CACACA_site7872],11.2
23,GTTACACCAACAAACACACACACACCGACACCCAAA [CACACA_site5361],10.6

row,Sequence,gcPBM binding intensity (ln)
1,AATATGTTTTGTTAGGTTGGTGTTGGTAGAATGTTT [CACACA_negctrl_site1563],9.85
2,AAAAAAATAAATAAGACACACACAAAAAAAAAAAAA [CACACA_site8404],11
3,GTACCTATTTCATACACACACACACGCAAACAAACA [CACACA_site6590],11.1
4,AAAAAAAAAAAAGAAACACACATATATATATATATA [CACACA_site140],9.68
5,CAATCATGGTTTTACACACACATGCATGTGAAAATT [CACACA_site4870],9.8
6,TCAAAGCACAGATACACACACATATATATATATATA [CACACA_site287],10.1
7,TTTTTTATATATGTGTGTGTGTGTGTGTCAAGTTTA [GTGCAC_negctrl_site460],11.1
8,TATAGATACATATACACACACACACCGACATATATA [CACACA_site9138],10.8
9,ATAAAGAAATAAAGTTGTACATTATATATATATATA [XGTACX_site7729],9.61
10,GATACCTATAGACACACACACATACCTATATACATA [CACACA_site7586],10.9
11,CATATATATAAATACACACACACACCCCTTATAATT [CACACA_site4064],10.6
12,TATCTCATAGTATACACACACACACCCACCCATATA [CACACA_site1739],10.7
13,AAGGATATAACATACACACACACACCCATATATATA [CACACA_site4142],11.1
14,TGTTGTAACAAAAGTACACACACATTTCTATAAATT [CACACA_site8894],9.86
15,GATGATTATATATATACGCACACTTTTTTTTTTTTT [CACACA_site2652],9.94
16,ATATATCTATATAGAAATGTATATATATATATGTGT [TGCATGCA_negctrl_site349],9.77
17,TAATTACCATATGGTACACACATATATATCTGTATA [CACACA_site5849],9.96
18,CATACATAGAAACACACACACACACCCACCCACAAA [CACACA_site494],10.6
19,AAAACAAACGGACACACACACATATATATATATATA [CACACA_site5924],10.5
20,AAAAAAAAAAAAAAAAAAAAACACCCAAAAAAATAT [XGTACX_negctrl_site210],10.1
21,TGGTAATACCCATACACACACACATACACATATATA [CACACA_site8877],10.3
22,TAAAGAATATTATAAACACACACTTTATAAAGAATT [CACACA_site114],9.91
23,CTCCATATTAGACACACACACAAATGAAAAAAATAT [CACACA_site7420],10.2

row,Sequence,gcPBM binding intensity (ln)
1,TATATATATGGACACACACACATATAAATAAATAAA [CACACA_site4406],10.7
2,AATAAGCATAGACACACACACAAAAAAAAAAAAAAA [CACACA_site6476],10.1
3,GATATATTTTATATATGTACATACAAGGGTAAATAT [XGTACX_site1202],9.68
4,CAATTTTACTCATAAACACACATATAGATGTTATTA [CACACA_site7474],9.6
5,CGCGCACCCAGACACACACACACACCCATATATATA [CACACA_site2203],10.6
6,CAATATATTTGATTTACACACTTACAATGTATTTAA [CACACA_site5632],9.79
7,AGCTGAAAAAAAAGCTTGCACACGTATTTGCTTTAT [CACACA_site1512],9.81
8,AGAAGCATACATCAAGCACACACACCCACACCCACA [CACACA_site8014],11.4
9,AGAAAAGAAATTAGTTGTACTCTGATGAATTATCCT [XGTACX_site6284],9.5
10,TCAAAGCACCCATACACACACATATATATATATATA [CACACA_site4317],10.5
11,ACAATATGTATATATATATATATGCAAATGTATAAA [CACACA_negctrl_site53],9.78
12,AAATTATTTCCGTGTACACATAAATATATATTTTAT [CACACA_site5121],9.89
13,TAACATATTATATATACATGCATACGTGAACTAATC [TGCATGCA_site888],9.72
14,AAAAAAAAAAGAAACACACACATATATATATAGAAT [CACACA_site1777],10.3
15,TAAAAAATATAAACTGCACACACACTAATAAAGAAA [CACACA_site8119],11.1
16,ATTAGGATATATTAAAGTACTAATATAATACATTTT [XGTACX_site7386],9.55
17,AATAAATATATGTACACACACAAATATATACATATC [CACACA_site1903],10.2
18,TATTTTTCTTTATTGGTACACACGAAAAAAAAATTG [CACACA_site3054],9.53
19,AATATAAATTTATATTGTACATATTTTATTATATGT [XGTACX_site905],9.67
20,TGCAAGGAACAACACACACACACATAAATGTATATA [CACACA_site8149],11.4
21,AACACGCGCGGACACACACACACACCCACATATATA [CACACA_site5252],11.3
22,ACTTGTAAGAAACACACACACACACCCATATATATA [CACACA_site796],11.5
23,TTAAACAATTTAGACATACACACAAAAATAATATTA [CACACA_site385],9.87
